# Results reported in PubChem BioAssay (NCI).
# About 83,000 compounds went through this panel and 20% of them were active in at least one assay; those are over-represented in the sample as a whole.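 The endpoint reported here, percent growth, reads 100 for growth as untreated, 0 for no net growth and -100 for all cells dead.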 Values without a mark were called inactive. The source made the active and inactive calls. Rule for the calls: active = growth percent below 10; inactive = the rest.
# What was measured:
# Test in all cases: NCI-60 one-dose screen, 48 h (100 = growth as untreated, 0 = no growth, -100 = all killed)
# Settings in all cases: 10 µM unless noted
# SK-MEL-2 melanoma = system: SK-MEL-2 melanoma
# EKVX NSCLC = system: EKVX NSCLC
# SN12C renal = system: SN12C renal
# UO-31 renal = system: UO-31 renal
# TK-10 renal = system: TK-10 renal
# ACHN renal = system: ACHN renal
# CAKI-1 renal = system: CAKI-1 renal
# A498 renal = system: A498 renal
# CCRF-CEM leukemia = system: CCRF-CEM leukemia
# MOLT-4 leukemia = system: MOLT-4 leukemia
# SR leukemia = system: SR leukemia
# RPMI-8226 leukemia = system: RPMI-8226 leukemia
# OVCAR-8 ovarian = system: OVCAR-8 ovarian
# OVCAR-5 ovarian = system: OVCAR-5 ovarian
# OVCAR-4 ovarian = system: OVCAR-4 ovarian
# SK-OV-3 ovarian = system: SK-OV-3 ovarian
# IGROV1 ovarian = system: IGROV1 ovarian
# OVCAR-3 ovarian = system: OVCAR-3 ovarian
# HS 578T breast = system: HS 578T breast
# NCI/ADR-RES ovarian = system: NCI/ADR-RES ovarian
SMILES,growth (SK-MEL-2 melanoma),growth (EKVX NSCLC),growth (SN12C renal),growth (UO-31 renal),growth (TK-10 renal),growth (ACHN renal),growth (CAKI-1 renal),growth (A498 renal),growth (CCRF-CEM leukemia),growth (MOLT-4 leukemia),growth (SR leukemia),growth (RPMI-8226 leukemia),growth (OVCAR-8 ovarian),growth (OVCAR-5 ovarian),growth (OVCAR-4 ovarian),growth (SK-OV-3 ovarian),growth (IGROV1 ovarian),growth (OVCAR-3 ovarian),growth (HS 578T breast),growth (NCI/ADR-RES ovarian)
O=[N+]([O-])c1cccc(-c2nc(-c3ccc(Cl)cc3Cl)cn2-c2ccccc2)c1,52.4%,-8.4% (active),11.5%,2.03% (active),29.3%,-52.1% (active),-68.8% (active),-33.2% (active),95.5%,45.4%,-65% (active),61.7%,-59.2% (active),12.1%,-93.3% (active),33.4%,29.7%,-55.9% (active),-38.8% (active),-1.46% (active)
NC(=O)c1ccc[n+](CC(=O)N2CCN(c3cc4c(cc3F)c(=O)c(C(=O)O)cn4C3CC3)CC2)c1,95.9%,106%,58%,74.3%,116%,84.5%,96.9%,101%,-25.2% (active),26.6%,32.2%,74.3%,92.8%,114%,74.8%,117%,99.4%,69.4%,91.1%,99.8%
O=C1NC(=S)NC(=O)C1=Cc1cn(Cc2ccccn2)c2ccccc12,89.7%,84.7%,66.6%,59.2%,72.7%,82.2%,7.91% (active),-86.4% (active),31.3%,66%,13.1%,91.2%,51.7%,-4.45% (active),80.8%,85.5%,11.3%,33.5%,81.9%,85.1%
CCC1(CC)NC(=O)c2c(c3ccc(Cl)c(Cl)c3n2C)C1C#N (stereo not given),115%,95.5%,84%,70.5%,127%,95.5%,66.6%,84.9%,19.4%,4.72% (active),5.94% (active),88.6%,93.6%,81.4%,91.8%,91.7%,74.6%,94.6%,97.1%,91.5%
O=C1NC(=O)C(=Cc2cn(Cc3ccccn3)c3ccccc23)C(=O)N1,102%,98%,102%,75.5%,59.8%,104%,13.9%,-90.4% (active),95.8%,100%,93%,96.1%,101%,-50.9% (active),93.4%,89.8%,31.6%,102%,94.7%,100%
O=S(=O)(NCCNc1nccc(-c2c(-c3ccc(F)c(O)c3)nc3sccn23)n1)c1ccccc1,12.7%,101%,64.1%,49.9%,138%,57.5%,54.6%,109%,37.2%,52.8%,35.8%,41%,67.6%,115%,92.8%,85.9%,68.9%,81.6%,82.1%,106%
Cn1c(COC(=O)NCCN2CCOCC2)nc2c(N3CCOCC3)nc(-c3ccccc3)nc21,-59.8% (active),-62.6% (active),-81.2% (active),-100% (active),-78.8% (active),-100% (active),-94.8% (active),30.7%,-10.9% (active),-16.2% (active),-5.83% (active),-26.2% (active),7.67% (active),-86.6% (active),-61.1% (active),77.7%,-93.3% (active),-86.5% (active),-35% (active),-12.7% (active)
CN1CCN(Cc2ccc(NC(=O)c3cncc(C#Cc4cnccc4C(F)(F)F)c3)cc2C(F)(F)F)CC1,73.4%,87.6%,75.7%,67.2%,109%,75.8%,93.8%,78.4%,82.9%,45.7%,37.3%,70.6%,92.2%,67.4%,59.2%,89%,58.3%,105%,53%,85.8%
O=C(O)c1ccc[n+](CC(=O)N2CCN(c3cc4c(cc3F)c(=O)c(C(=O)O)cn4C3CC3)CC2)c1,86.1%,107%,29.4%,71.8%,112%,72.8%,92.8%,98%,-25.6% (active),12.6%,17.2%,75.4%,79.7%,107%,60.4%,109%,95.8%,55.6%,87.9%,94.7%
CC1CCN(C(=O)OCc2nc3nc(Cl)nc(N4CCOCC4)c3[nH]2)CC1,-92% (active),40.4%,-61.4% (active),-100% (active),-91.8% (active),-100% (active),-73.8% (active),42.2%,-7.16% (active),0.0264% (active),-28.6% (active),-29.7% (active),-29% (active),-38.2% (active),-54.1% (active),62.8%,-68% (active),-92.8% (active),-13.5% (active),-18.6% (active)
COc1ccc(NC(=O)c2sc3nc(C)c(C(=O)c4ccc(OC)cc4)cc3c2N)cc1,23%,68.5%,63.8%,45.5%,55%,82.8%,42.6%,-3.91% (active),36%,27.5%,7.62% (active),41.3%,62.1%,72.6%,61.7%,42.7%,50.2%,25%,40.4%,48.9%
N/C(=N\N=C\c1cc2ccccc2[nH]1)N/N=C/c1cc2ccccc2[nH]1,100%,79.7%,89.9%,74.1%,116%,109%,87.3%,95.6%,84.4%,84.6%,6.87% (active),88.2%,97.4%,109%,83%,88.6%,64.4%,93.9%,90.3%,100%
CCN(CC)S(=O)(=O)c1cccc([N+](=O)[O-])c1,93%,98.7%,100%,82.6%,90%,109%,91.3%,73.2%,102%,105%,103%,93.2%,85.7%,109%,95.4%,86.9%,107%,108%,97.9%,103%
CCOC(=O)c1c(O)cc(-c2ccccc2)cc1-c1sc(N(C)Cc2ccccc2)nc1Cl,101%,101%,97.3%,96.8%,108%,97.2%,87.9%,108%,96.3%,94.4%,93.4%,95.2%,97.8%,89.4%,102%,95.7%,108%,106%,88.6%,102%
COc1c(Cl)cc(Cl)c2ccc(C=C3C(=O)N(C)C(=O)N(C)C3=O)nc12,107%,101%,99.3%,96%,102%,106%,95.3%,96.8%,99.8%,99.5%,93.2%,102%,111%,111%,104%,101%,114%,104%,104%,106%
